From PubChem BioAssay (NCI)
Compounds without any hit were thinned out: in the full panel of roughly 83,000, 20% have a hit.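 Testing used 96-well plates and a 48-hour single-concentration exposure. Example: -40 means 40% of the starting cells died.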 Values without a mark were called inactive. Activity calls are given as the source filed them. Rule for the calls: active = growth percent below 10; inactive = the rest.

Tests used:
Assay in all cases: NCI-60 one-dose screen, 48 h (100 = growth as untreated, 0 = no growth, -100 = all killed)
HCT-15 colon = conditions: 10 µM
HT29 colon = conditions: 10 µM
SNB-75 CNS = conditions: 10 µM
SNB-19 CNS = conditions: 10 µM
PC-3 prostate = conditions: 10 µM
SK-MEL-5 melanoma = conditions: 10 µM
UACC-62 melanoma = conditions: 10 µM unless noted
LOX IMVI melanoma = conditions: 10 µM
SK-MEL-28 melanoma = conditions: 10 µM
U251 CNS = conditions: 10 µM

| Structure (SMILES) | growth (HCT-15 colon) | growth (HT29 colon) | growth (SNB-75 CNS) | growth (SNB-19 CNS) | growth (PC-3 prostate) | growth (SK-MEL-5 melanoma) | growth (UACC-62 melanoma) | growth (LOX IMVI melanoma) | growth (SK-MEL-28 melanoma) | growth (U251 CNS) |
| --- | --- | --- | --- | --- | --- | --- | --- | --- | --- | --- |
| COc1cc(/C=C(\C#N)C(=O)c2ccccc2)ccc1OCc1ccccc1 | 98.9% | 105% | 91.7% | 100% | 95.2% | 102% | 97.2% | 90.9% | 112% | – |
| CCCCCCCCO | 98.3% | 111% | 90.1% | 103% | 94.3% | – | 108% | 105% | 112% | – |
| CCOC(=O)c1cc(/C=C/c2cccc(Cl)c2)on1 | 64.8% | 78.8% | 87.4% | – | 85.1% | 96.9% | 78.8% | -3.76% (active) | 104% | 87.5% |
| CC1(C)S(=O)(=O)OCCOS1(=O)=O | 101% | 105% | 98.7% | – | 100% | 93.6% | 92.3% | 95.2% | 112% | 95% |
| O=C(NCc1ccco1)Nc1c(Cl)cc(Cl)cc1Cl | 100% | 94.3% | 89.1% | 103% | 91.6% | – | 101% | 99.3% | 103% | – |
| CC1(O)OC(COc2ccc(Cl)cc2)COC1O (stereo not given) | 103% | 116% | 112% | – | 107% | 101% | 89.8% | 98.9% | 107% | 100% |
| CN(C)Cc1cc(C(C)(C)CC(C)(C)C)ccc1O | 79.4% | 99.9% | 79.9% | – | 84.1% | 100% | 99.5% | 94.9% | 109% | 90.8% |
| COc1ccc2c(c1)CCc1c-2n[nH]c1-c1[nH]nc2c1CCc1cc(OC)ccc1-2 | 35.6% | 52.3% | 29.3% | – | 50.4% | 37.2% | 25.8% | 43.8% | 58.7% | 54.2% |
| COC(=O)C(C)Oc1ccc(OC#N)cc1 (stereo not given) | 99.7% | 102% | 88.9% | – | 86.4% | 99% | 86.8% | 93.2% | 106% | 101% |
| CN(C)CCN(C)CC(C)(C)C(=O)/C=C/c1ccc(Cl)cc1 | -66.4% (active) | -16.7% (active) | 12.2% | – | -4.75% (active) | -24.9% (active) | -46.4% (active) | -96.4% (active) | -11.2% (active) | -1.73% (active) |
| Cc1ccc(/C=C2\SC(=S)N(c3ccc(F)cc3)C2=O)o1 | 88.1% | 70.6% | 24.7% | – | 96.1% | 88.2% | 85.2% | 68.8% | 100% | 61% |
| COc1ccc(/C(C#N)=C2C=C/C(=N/O)c3ccccc3\2)cc1 | 7.28% (active) | -13.3% (active) | 23.4% | 61.7% | 12.8% | – | 6.75% (active) | 9.34% (active) | 46.5% | – |
| CC(C)NC(=O)OCc1c(COC(=O)NC(C)C)c(-c2ccc(Cl)c(Cl)c2)n2c1SCC2 | 47.6% | 62.1% | 27.8% | – | 61.3% | 67.7% | -19.3% (active) | 19.1% | 92.8% | 43.3% |
| CC(=O)c1ccc(N=C(C#N)C2=C(O)c3ccccc3C2=O)cc1 | 113% | 98.7% | 78.8% | 101% | 100% | – | 109% | – | 113% | – |
| CC(=O)CC(=O)N(C)C | 95.1% | 97.8% | 80.1% | – | 92.8% | 93.7% | 88.8% | 94.1% | 105% | 100% |
| Cc1ccc(C)n1-c1ccsc1C(=O)NNC(=O)C(Cl)Cl | 103% | 106% | 104% | – | 88.5% | 94.8% | 93.4% | 81.7% | 112% | 107% |
| Clc1ccc(-c2nnc(-c3cccc4ccccc34)o2)cc1 | 80.1% | 89.3% | 76.8% | – | 82.4% | 93.7% | – | 84.2% | 107% | 90.2% |
| Nc1nc2c(c(-c3nc(N)nc4c3CCc3ccccc3-4)n1)CCc1ccccc1-2 | 104% | 112% | 98.8% | – | 86.9% | 99.3% | 94.6% | 98.3% | 115% | 114% |
| CC(CC(=O)c1ccccc1)c1ccccc1 (stereo not given) | 108% | 95.7% | 104% | 109% | 99.5% | – | 107% | – | 101% | – |
| CSc1[nH]c(=O)ncc1F | 100% | 112% | 102% | – | 96.5% | 101% | 92.8% | 95.8% | 111% | 100% |
| COc1ccc(Oc2c(I)cc(CC(NC(C)=O)C(=O)O)cc2I)cc1 (stereo not given) | 96.6% | 85.2% | 87.1% | – | 69.5% | 60.7% | 73.5% | 70% | 103% | 86.5% |
| CNC(=S)NC(C)(C)C | 106% | 101% | 146% | – | 89.9% | 93.6% | 94% | 105% | 108% | 97% |
| COc1ccc(C(=O)C(Br)C(Br)C(=O)O)cc1 (stereo not given) | 98.1% | 117% | 87.4% | – | 110% | 101% | 98.4% | 97.7% | 108% | 104% |
| OCCN(CCO)C(=S)S | 104% | 113% | 129% | – | 104% | 94.8% | 91.7% | 107% | 113% | 102% |
| Cc1ccc(C)n1-c1ccsc1C(=O)NNC(=O)CCl | 88.8% | 106% | 112% | – | 93.4% | 85.8% | 82.7% | 16.4% | 111% | 95.6% |
| COc1ccc(-c2cc(-c3cc(-c4ccc(OC)cc4)nc(N)n3)nc(N)n2)cc1 | 103% | 105% | 91.4% | – | 96.5% | 97.1% | 91.4% | 95% | 103% | 101% |
| Cc1cc(NC(=O)CSCC(=O)O)no1 | 96.7% | 98.5% | 102% | – | 98.6% | 101% | 94.7% | 103% | 108% | 101% |
